According to the supplement of paper PMC12494721:
Where a name gives a salt, the structure may show the parent alone. Unmarked numbers belong to inactive results.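 How the source made its calls: for the amine columns active = adjusted P below 0.05 in both replicates with a change the same way and a mean fold change under 0.8 or over 1.25; inactive = the rest.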

What follows are compounds tested on Escherichia coli IAI1 (assay: fold change of Putrescine concentration vs plate DMSO controls (fold change (ratio)); higher = more amine produced, active = hit call of the paper (significant change in both replicates, either direction)). Settings: incubation time: 27 h, anaerobic, 37 °C.
Procedure, shortened: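 Anaerobic mGAM cultures of four gut bacterial strains were grown at 37 °C for 27 h in 80 µL wells, starting at OD 0.1 before 1:1 dilution. Compounds were at 20 µM final (sweeteners 50 µM). Whole cultures were extracted with cold acetonitrile/methanol containing 0.1% formic acid and centrifuged. Amines were quantified by LC–triple-quadrupole MS (dynamic MRM) against external calibration curves and drift-corrected within batch. Each value is the fold change versus plate DMSO controls, averaged over 2 biological replicates.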

SMILES	fold change of Putrescine concentration
CC(=O)Nc1ccc(O)cc1 [Acetaminophen] (20 µM)	1.01
CC(C)(C)CC(C)(C)c1ccc(OCCOCC[N+](C)(C)Cc2ccccc2)cc1 [Benzethonium chloride] (20 µM)	0.975
C[C@H]1[C@H](NC(=O)/C(=N\OC(C)(C)C(=O)O)c2csc(N)n2)C(=O)N1S(=O)(=O)O [Aztreonam] (20 µM)	0.86
Nc1ccn([C@@H]2CS[C@H](CO)O2)c(=O)n1 [Lamivudine] (20 µM)	1.02
Cc1nnc(SCC2=C(C(=O)O)N3C(=O)[C@@H](NC(=O)Cn4cnnn4)[C@H]3SC2)s1 [Cefazolin sodium salt] (20 µM)	0.16 (active)
CN(C)CCCN1c2ccccc2CCc2ccccc21 [Imipramine hydrochloride] (20 µM)	1.02
Clc1ccccc1CN1CCc2sccc2C1 [Ticlopidine hydrochloride] (20 µM)	1.01
COc1ccc(CCN(C)CCCC(C#N)(c2ccc(OC)c(OC)c2)C(C)C)cc1OC (centres undefined) [Verapamil hydrochloride] (20 µM)	1.05
Cc1cnc(NC(=O)C2=C(O)c3ccccc3S(=O)(=O)N2C)s1 [Meloxicam] (20 µM)	1.04
C=C[C@H]1CN2CC[C@H]1C[C@@H]2[C@@H](O)c1ccnc2ccc(OC)cc12 [Quinidine hydrochloride monohydrate] (20 µM)	0.986
C[C@H](CS)C(=O)N1CCC[C@H]1C(=O)O [Captopril] (20 µM)	0.963
CC(C)Cc1ccc([C@H](C)C(=O)O)cc1 [(S,+) Ibuprofen] (20 µM)	0.854
O=C(O)CCNC(=O)c1ccccc1 [Betamipron] (20 µM)	1.04
CCc1c2c(nc3ccc(OC(=O)N4CCC(N5CCCCC5)CC4)cc13)-c1cc3c(c(=O)n1C2)COC(=O)[C@]3(O)CC [Irinotecan hydrochloride trihydrate] (20 µM)	1.11
Nc1nc2c(ncn2COCCO)c(=O)[nH]1 [Acyclovir] (20 µM)	1.03
Nc1ncn(C2OC(CO)C(O)C2O)c(=O)n1 (centres undefined) [Azacytidine-5] (20 µM)	0.794
CCN(CC)CCNC(=O)c1ccc(N)cc1 [Procainamide hydrochloride] (20 µM)	0.969
O=C(O)c1cn(C2CC2)c2cc(N3CCNCC3)c(F)cc2c1=O [Ciprofloxacin hydrochloride monohydrate] (20 µM)	0.53
COc1cc(Cc2cnc(N)nc2N)cc(OC)c1OC [Trimethoprim] (20 µM)	0.829
O=C1C(=O)c2ccccc2C(O)=C1C1CCC(c2ccc(Cl)cc2)CC1 (centres undefined) [Atovaquone] (20 µM)	0.973
CC[C@]12CCCN3CCc4c(n(c5ccccc45)[C@@](O)(C(=O)OC)C1)[C@@H]32 [Vincamine] (20 µM)	0.996
Cc1noc(NS(=O)(=O)c2ccc(N)cc2)c1C [Sulfisoxazole] (20 µM)	1.03
Cc1ccc(NC(=O)c2ccc(CN3CCN(C)CC3)cc2)cc1Nc1nccc(-c2cccnc2)n1 [Imatinib] (20 µM)	0.954
COc1cc2nc(N3CCN(C(=O)c4ccco4)CC3)nc(N)c2cc1OC [Prazosin hydrochloride] (20 µM)	1.16
CCOC(=O)C1=C(COCCN)NC(C)=C(C(=O)OC)C1c1ccccc1Cl (centres undefined) [Amlodipine] (20 µM)	0.986
CN1[C@@H]2CC[C@H]1CC(OC(=O)C(O)c1ccccc1)C2 (mixture of isomers) [(R,S) Homatropine hydrobromide] (20 µM)	0.995
CO/N=C(\C(=O)N[C@@H]1C(=O)N2C(C(=O)O)=C(C[N+]3(C)CCCC3)CS[C@H]12)c1csc(N)n1 [Cefepime hydrochloride] (20 µM)	0.285 (active)
CCn1cc(C(=O)O)c(=O)c2cc(F)c(N3CCN(C)CC3)cc21 [Pefloxacin] (20 µM)	0.793
CN(CCOc1ccc(NS(C)(=O)=O)cc1)CCc1ccc(NS(C)(=O)=O)cc1 [Dofetilide] (20 µM)	0.989
